# PubChem BioAssay (NCATS)
# Results filed as inconclusive are left out. Entries that show only a call come without a potency. The source made the active and inactive calls. Calls come from the whole dose curve; as a rule, active = well fitted inhibition curve with a large enough effect; inconclusive = small, poorly fitted or top-dose-only effect; inactive = flat fitted curve, though single readings scatter.
# Experiments:
# Assay in all cases: qHTS profiling for inhibitors of Plasmodium falciparum proliferation (AID 504749); note: nearly all actives have a fitted effect of over 60% in size
# Conditions in all cases: P. falciparum in erythrocytes, SYBR Green DNA, 72 h; series mostly up to 28.7 µM
# DIV14 = system: DIV14
# Summary of the method: (§1)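 Readout was DNA-dye fluorescence from lysed cultures, ex 485/em 535 nm. Parasitized red cells had grown 72 h with compound; data scaled between 0.29 uM artemisinin and DMSO wells and corrected using vehicle-only plates.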
# DIV17 = system: DIV17
# Summary of the method: as §1
# DIV30 = system: DIV30
# Summary of the method: as §1
# Dd2 = system: Dd2
# Summary of the method: as §1
# ECU = system: ECU
# Summary of the method: as §1
# FAB9 = system: FAB9
# Summary of the method: as §1
# GB4 = system: GB4
# Summary of the method: as §1
# HB3 = system: HB3
# Summary of the method: as §1
# ICS = system: ICS
# Summary of the method: as §1
# JCK = system: JCK
# Summary of the method: as §1
# N140 = system: N140
# Summary of the method: as §1
# P93_24 = system: P93_24
# Summary of the method: as §1
# P94_40 = system: P94_40
# Summary of the method: as §1
# PAD = system: PAD
# Summary of the method: as §1
# PC15 = system: PC15
# Summary of the method: as §1
# PC26 = system: PC26
# Summary of the method: as §1
# PC49 = system: PC49
# Summary of the method: as §1
# SC27B = system: SC27B
# Summary of the method: as §1
# TAB109 = system: TAB109
# Summary of the method: as §1
# TAB113 = system: TAB113
# Summary of the method: as §1
# Potency is the fitted concentration of half-maximal effect.
SMILES,Potency (DIV14),Potency (DIV17),Potency (DIV30),Potency (Dd2),Potency (ECU),Potency (FAB9),Potency (GB4),Potency (HB3),Potency (ICS),Potency (JCK),Potency (N140),Potency (P93_24),Potency (P94_40),Potency (PAD),Potency (PC15),Potency (PC26),Potency (PC49),Potency (SC27B),Potency (TAB109),Potency (TAB113)
CC(C)[N+](C)(CCC(C(N)=O)(c1ccccc1)c1ccccc1)C(C)C,inactive,inactive,inactive,inactive,inactive,inactive,inactive,inactive,inactive,inactive,inactive,inactive,inactive,inactive,inactive,inactive,inactive,inactive,inactive,inactive
O=c1n(Cl)c(=O)n(Cl)c(=O)n1Cl,inactive,inactive,inactive,inactive,inactive,inactive,inactive,inactive,inactive,inactive,inactive,inactive,inactive,inactive,inactive,inactive,inactive,inactive,inactive,inactive
CC(C)(O)C(Cl)(Cl)Cl,1.51 µM (active),1.51 µM (active),5.36 µM (active),2.51 µM (active),3.98 µM (active),7.94 µM (active),2.69 µM (active),2 µM (active),0.891 µM (active),11.2 µM (active),2.51 µM (active),2.24 µM (active),2.51 µM (active),3.55 µM (active),2.24 µM (active),8.49 µM (active),7.08 µM (active),4.47 µM (active),3.16 µM (active),4.47 µM (active)
NCc1cccnc1,inactive,inactive,inactive,inactive,inactive,inactive,inactive,inactive,inactive,inactive,inactive,inactive,inactive,inactive,inactive,inactive,inactive,inactive,inactive,inactive
C[C@]12CC[C@H]3[C@@H](CC=C4C[C@@H](O)CC[C@@]43C)[C@@H]1CC[C@@H]2O,inactive,inactive,inactive,inactive,inactive,inactive,inactive,inactive,inactive,inactive,inactive,inactive,inactive,inactive,inactive,inactive,inactive,inactive,inactive,inactive
NC(=O)CN1CCCC1=O,inactive,inactive,inactive,inactive,inactive,inactive,inactive,inactive,inactive,inactive,inactive,inactive,inactive,inactive,inactive,inactive,inactive,inactive,inactive,inactive
CN(C)C(=S)SSC(=S)N(C)C,1.9 µM (active),1.51 µM (active),1.69 µM (active),1 µM (active),6.31 µM (active),6.31 µM (active),2.13 µM (active),1.26 µM (active),0.891 µM (active),8.91 µM (active),1.78 µM (active),2.51 µM (active),2 µM (active),2 µM (active),3.16 µM (active),3.79 µM (active),11.2 µM (active),6.31 µM (active),1.58 µM (active),3.98 µM (active)
CNC(=O)Oc1cccc2ccccc12,,inactive,inactive,inactive,inactive,inactive,,inactive,,inactive,inactive,,12.6 µM (active),,,,inactive,inactive,inactive,inactive
COc1ccc(CN2CCNCC2)c(OC)c1OC,,,,inactive,inactive,inactive,,inactive,inactive,inactive,inactive,inactive,inactive,inactive,inactive,,inactive,inactive,inactive,inactive
O=C(NC(=O)c1c(F)cccc1F)Nc1cc(Cl)c(OC(F)(F)C(F)C(F)(F)F)cc1Cl (stereo unspecified),inactive,inactive,inactive,,,inactive,inactive,,,inactive,,8.91 µM (active),12.6 µM (active),,inactive,inactive,,,,11.2 µM (active)
Cc1c(Cl)c(=O)oc2cc(OP(=O)(OCCCl)OCCCl)ccc12,8.49 µM (active),,,,10 µM (active),inactive,12 µM (active),11.2 µM (active),11.2 µM (active),,8.91 µM (active),11.2 µM (active),6.31 µM (active),,inactive,,inactive,7.94 µM (active),10 µM (active),10 µM (active)
COP(=O)(OC)OC=C(Cl)Cl,inactive,inactive,inactive,inactive,inactive,inactive,inactive,inactive,,inactive,inactive,inactive,inactive,inactive,inactive,inactive,inactive,inactive,inactive,inactive
O=C1NCN(c2ccccc2)C12CCN(CCCOc1ccc(F)cc1)CC2,8.49 µM (active),,,8.91 µM (active),inactive,inactive,6.75 µM (active),inactive,,inactive,,8.91 µM (active),,,,,,,,
Nc1ccc(N)cc1,15.1 µM (active),15.1 µM (active),,inactive,,,15.1 µM (active),inactive,,inactive,,,,,,,inactive,,,
C[C@]12Cc3nonc3C[C@@H]1CC[C@@H]1[C@@H]2CC[C@@]2(C)[C@H]1CC[C@]2(C)O,inactive,inactive,inactive,inactive,inactive,inactive,inactive,inactive,,inactive,inactive,inactive,inactive,inactive,inactive,inactive,inactive,inactive,inactive,inactive
C#C[C@]1(O)CC[C@H]2[C@@H]3CCC4=CC(=O)CCC4=C3C=C[C@@]21CC,4.26 µM (active),5.36 µM (active),,,11.2 µM (active),,,10 µM (active),8.91 µM (active),inactive,,,,,6.31 µM (active),6.01 µM (active),8.91 µM (active),,12.6 µM (active),
COP(=O)(OC)C(O)C(Cl)(Cl)Cl (stereo unspecified),inactive,inactive,inactive,inactive,,inactive,,inactive,,inactive,inactive,inactive,inactive,inactive,inactive,inactive,inactive,inactive,inactive,inactive
COCC(=O)N(c1c(C)cccc1C)C(C)C(=O)OC (stereo unspecified),inactive,inactive,inactive,inactive,,inactive,inactive,inactive,inactive,inactive,,,,,inactive,inactive,inactive,inactive,,inactive
CNC(=O)NC(O)C(Cl)(Cl)Cl (stereo unspecified),,inactive,inactive,inactive,inactive,inactive,inactive,inactive,inactive,inactive,inactive,inactive,inactive,inactive,inactive,inactive,inactive,inactive,inactive,inactive
OC(c1ccccc1)(c1ccccc1)C1CCNCC1,,,,inactive,inactive,inactive,inactive,inactive,,inactive,inactive,inactive,inactive,inactive,,inactive,,inactive,inactive,inactive
CN1CCc2cc(Cl)c(O)cc2[C@H]2c3ccccc3CC[C@@H]21,,,,10 µM (active),,inactive,,,,inactive,,,,inactive,inactive,,inactive,,,inactive
C[C@]12C=CC(=O)C=C1CC[C@@H]1[C@@H]2CC[C@@]2(C)[C@H]1CC[C@]2(C)O,,,16.9 µM (active),inactive,inactive,inactive,,inactive,inactive,inactive,inactive,inactive,inactive,inactive,inactive,,inactive,inactive,inactive,inactive
CC[C@]1(O)CC[C@H]2[C@@H]3CCC4=CCCC[C@@H]4[C@H]3CC[C@@]21C,,,,inactive,inactive,inactive,inactive,inactive,,inactive,,,11.2 µM (active),,inactive,inactive,inactive,,inactive,
Clc1ccc(CO/N=C(\Cn2ccnc2)c2ccc(Cl)cc2Cl)c(Cl)c1,1.51 µM (active),1.9 µM (active),3.38 µM (active),4.47 µM (active),2.24 µM (active),,1.69 µM (active),7.94 µM (active),1.12 µM (active),,2.24 µM (active),2.24 µM (active),2.82 µM (active),2.51 µM (active),3.16 µM (active),4.26 µM (active),,3.16 µM (active),3.55 µM (active),2.51 µM (active)
CN1C(=O)CN=C(c2ccccc2)c2cc([N+](=O)[O-])ccc21,inactive,inactive,inactive,inactive,inactive,inactive,inactive,,inactive,inactive,inactive,inactive,inactive,inactive,inactive,inactive,inactive,inactive,inactive,inactive
CC(C)NCC(O)c1ccc(N)c(C#N)c1 (stereo unspecified),inactive,inactive,inactive,inactive,inactive,inactive,inactive,inactive,inactive,inactive,inactive,inactive,inactive,inactive,inactive,,inactive,inactive,inactive,inactive
CN1C(=O)[C@@H](NC(=O)c2cc3ccccc3[nH]2)N=C(c2ccccc2)c2ccccc21,12 µM (active),10.7 µM (active),,11.2 µM (active),10 µM (active),inactive,15.1 µM (active),,8.91 µM (active),inactive,,,11.2 µM (active),,inactive,,inactive,,,
CCC1(c2ccccc2)CCC(=O)NC1=O (stereo unspecified),inactive,,inactive,inactive,inactive,inactive,,,11.2 µM (active),inactive,inactive,,inactive,inactive,inactive,inactive,inactive,inactive,inactive,inactive
CN1C[C@@H](NS(=O)(=O)N(C)C)C[C@@H]2c3cccc4c3c(cn4C)C[C@H]21,inactive,inactive,,,inactive,inactive,inactive,inactive,,inactive,inactive,,,inactive,inactive,inactive,inactive,inactive,,inactive
N#Cc1nn(-c2c(Cl)cc(C(F)(F)F)cc2Cl)c(N)c1S(=O)C(F)(F)F (stereo unspecified),4.78 µM (active),7.57 µM (active),9.53 µM (active),,,,7.57 µM (active),,5.62 µM (active),,7.94 µM (active),,,,12.6 µM (active),9.53 µM (active),inactive,5.01 µM (active),,6.31 µM (active)
